Where a name gives a salt, the structure may show the parent alone.
test system: Drosophila S2 cl14 SmoIP sensor cells; assay: normalized SmoIP GFP fluorescence (untreated unstimulated = 0%, untreated Hh-stimulated = 100%); higher = more Smo activation sensor fluorescence; settings: stimulation: Hh conditioned medium (+Hh); compound concentration: 2 uM; 24 h
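Note: flow cytometry read-out as median GFP intensity of gated cells, compounds added 30 min before Hh-conditioned or mock medium, mock-treated cells serving as unstimulated baseline.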

Compound	normalized SmoIP GFP fluorescence [%]
CC1(C)CCC(c2ccc(Cl)cc2)=C(CN2CCN(c3ccc(C(=O)NS(=O)(=O)c4ccc(N[C@H](CCN5CCOCC5)CSc5ccccc5)c(S(=O)(=O)C(F)(F)F)c4)cc3)CC2)C1	108
Cc1ccc(NC(=O)C2(c3ccc4c(c3)OC(F)(F)O4)CC2)nc1-c1cccc(C(=O)O)c1	80
O=C(NNc1ccccc1)c1ccncc1	105
Cc1cccc(CC(=O)N2CCc3c2ccc(-c2cn(C)c4ncnc(N)c24)c3F)n1	102
FC(F)c1nc2ccccc2n1-c1nc(N2CCOCC2)nc(N2CCOCC2)n1	90.8
O=C(O)CCc1ccc(NCc2cccc(Oc3ccccc3)c2)cc1	105

same assay, conditions: stimulation: mock conditioned medium (-Hh); compound concentration: 2 uM; 24 h

Compound	normalized SmoIP GFP fluorescence [%]
C[C@]12C=CC(=O)N[C@@H]1CC[C@@H]1[C@@H]2CC[C@]2(C)[C@@H](C(=O)Nc3cc(C(F)(F)F)ccc3C(F)(F)F)CC[C@@H]12 [Dutasteride]	4.26
C=C1C(=O)O[C@@H]2/C=C(\C)CC/C=C(\C)CC[C@@H]12 [Costunolide]	27.4
COc1c(C)c2c(c(O)c1C/C=C(\C)CCC(=O)OCCN1CCOCC1)C(=O)OC2 [Mycophenolate-mofetil-(CellCept)]	5.98
COc1ccc2cc(-c3nc(-c4ccc([S+](C)[O-])cc4)[nH]c3-c3ccncc3)ccc2c1 (stereo not given) [Tie2-kinase-inhibitor]	21.9
C[C@]12CC[C@@H]3c4ccc(O)cc4C[C@@H](CCCCCCCCC[S+]([O-])CCCC(F)(F)C(F)(F)F)[C@H]3[C@@H]1CC[C@@H]2O (stereo not given in full) [Fulvestrant]	12.4
Nc1ccc(C(=O)Nc2cccc(-c3nc(N4CCOCC4)c4oc5ncccc5c4n3)c2)cn1	5.45
C=CC[N+]1([C@H]2C[C@H]3[C@@H]4CC[C@H]5C[C@H](O)[C@@H](N6CCOCC6)C[C@]5(C)[C@H]4CC[C@]3(C)[C@H]2OC(C)=O)CCCC1 [Rocuronium-bromide]	10.2
Cc1nc(C(=O)NCC(=O)O)c(O)c2ccc(Oc3ccccc3)cc12	11
NC(=O)c1cn(Cc2c(F)cccc2F)nn1 [Rufinamide]	1.89
COc1cc(Nc2nc3ccccc3nc2NS(=O)(=O)c2ccc(NC(=O)c3ccc(C)c(OC)c3)cc2)cc(OC)c1	5.66
CC1(C)CCC(c2ccc(Cl)cc2)=C(CN2CCN(c3ccc(C(=O)NS(=O)(=O)c4ccc(N[C@H](CCN5CCOCC5)CSc5ccccc5)c(S(=O)(=O)C(F)(F)F)c4)cc3)CC2)C1	20.1
CCN(CC)CC(=O)Nc1c(C)cccc1C [Lidocaine]	2.97
O=C(c1cc(Cc2n[nH]c(=O)c3ccccc23)ccc1F)N1CCN(C(=O)C2CC2)CC1 [AZD2281(Olaparib)]	1.35
Cc1[nH]c2ccccc2c1CCNCc1ccc(/C=C/C(=O)NO)cc1	81.3
O=C(NNc1ccccc1)c1ccncc1	-2.71
COCCCC/C(=N\OCCN)c1ccc(C(F)(F)F)cc1 [Fluvoxamine-maleate]	11
N#C/C(=C\c1ccc(O)c(O)c1)C(=O)NCc1ccccc1	9.54
C[C@]12CCC3=C4CCC(=O)C=C4CC[C@H]3[C@@H]1CC[C@@]2(O)CC#N [Dienogest]	10.2
CC(C)C[C@H](NC(=O)[C@@H](NC(=O)c1cccc(-c2ccccc2)n1)[C@@H](C)O)B(O)O	64.4
O=c1cc(-c2cccc3c2Sc2ccccc2S3)oc(N2CCOCC2)c1	2.43
O=C(Nc1c[nH]nc1-c1nc2ccc(CN3CCOCC3)cc2[nH]1)NC1CC1	94.8
N=C(N)Nc1ccc(C(=O)Oc2ccc3cc(C(=N)N)ccc3c2)cc1 [Nafamostat-mesylate]	16.2
Cc1cccc(CC(=O)N2CCc3c2ccc(-c2cn(C)c4ncnc(N)c24)c3F)n1	-1.63
Cc1cc(NC(=O)Nc2ccc(N(C)C)cc2)c2cc(F)cc(F)c2n1	24.9
O=C(Nc1ccc(OC(F)(F)F)cc1)c1sccc1NCc1ccnc2ccccc12	9.86
COC(=O)Nc1ccc(-c2nc(N3CCOCC3)c3cnn(C4CCN(C(=O)OC)CC4)c3n2)cc1	-12.5
COc1ccc(S(=O)(=O)N(C(C)=O)c2ccccc2/C=C/c2cc[n+]([O-])cc2)cc1	1.03
CN(C)C(=O)c1ccc(S(=O)(=O)c2ccc(NC(=O)[C@@](C)(O)C(F)(F)F)c(Cl)c2)cc1	-2.1
COc1ccccc1OCC(O)CN1CCN(CC(=O)Nc2c(C)cccc2C)CC1 (stereo not given) [Ranolazine-dihydrochloride]	2.97

Source: the supplement of paper PMC5662767
